These results are taken from PubChem BioAssay (EPA / NIEHS).

A word on the AC50: it is the midpoint of the concentration-response curve, whichever way the signal moves.

Activity calls are given as the source filed them. The calls were made as follows: active = hit-call score of the fitted dose curve at least 0.9, where 1 is the maximum; inactive = score below 0.9.

One assay can be described thus: ATG_M_61_CIS: Attagene CIS-FACTORIAL HepG2 Assay for M61 Transcription Factor (Internal Marker) (AID 2282937). The conditions noted are these: HepG2 Attagene CIS-FACTORIAL M61 internal marker reporter; actives raise or lower the signal. In outline:
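Using transiently transfected HepG2 liver cells, reporter transcript levels were assessed 24 h post-dosing by RT-PCR and capillary electrophoresis. Changes in either direction were fitted relative to DMSO controls.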
Take `O=C(O)c1cccc(C(=O)O)n1`: the molecule was classed as inactive.

Take `O=P(O)(O)CCC(F)(F)C(F)(F)C(F)(F)C(F)(F)C(F)(F)C(F)(F)F`: the molecule was called inactive.

With `CN(Cc1cnc2nc(N)nc(N)c2n1)c1ccc(C(=O)N[C@@H](CCC(=O)O)C(=O)O)cc1`, the molecule was classed as inactive.

In the case of `O=C(OC(=O)C(F)(F)C(F)(F)F)C(F)(F)C(F)(F)F`, the call was inactive.

In the case of `Cc1cccc2c1ccc1ccccc12`, the molecule was classed as inactive.

With `CCCCC(CC)C(=O)OCCOCCOCCOCCOC(=O)C(CC)CCCC` (centres undefined), the molecule was classed as inactive.

Take `O=C(O)CCC(F)(F)C(F)(F)C(F)(F)C(F)(F)C(F)(F)C(F)(F)F`: the call was inactive.

`CCCCCCCCCCCCOC(=O)c1cc(O)c(O)c(O)c1`: the outcome was inactive.

As for `CC(C)(C)c1ccc(CCC=O)cc1`, the molecule was called inactive.

Turning to `O=C(O)CN(CCCN(CC(=O)O)CC(=O)O)CC(=O)O`, the result was inactive.

On to `Cc1ccccc1C(OCCN(C)C)c1ccccc1` (centres undefined), for which the result was inactive.

For `CC(C)(C)C1CCCCC1O` (centres undefined), the molecule was classed as inactive.

On to `c1ccc(CNc2ncnc3c2ncn3C2CCCCO2)cc1` (centres undefined), for which the outcome was inactive.

Turning to `C=CC(=C)CC/C=C(\C)CCC=C(C)C`, the molecule was called inactive.

Take `Clc1ccc(Nc2nnc(Cc3ccncc3)c3ccccc23)cc1`: the call was inactive.

In the case of `CCOC(=O)CN[C@@H](C(=O)N1CC[C@H]1C(=O)NCc1ccc(/C(N)=N/O)cc1)C1CCCCC1`, the outcome was inactive.

Regarding `CC1CNCC(C)O1` (centres undefined), the outcome was inactive.

As for `Cc1cc(Cc2cc(C)cc(C(C)(C)C)c2O)c(O)c(C(C)(C)C)c1`, the molecule was called inactive.

As to `CCC(=O)C=Cc1ccc(OC)cc1`, the result was inactive.

For the molecule `CC=O`, the molecule was called inactive.

For the molecule `CCCCCCCCCCCCCCCCCC[N+](C)(C)Cc1ccccc1`, the molecule was classed as inactive.

As for `Nc1cc(Cl)c(-c2cc(Cl)c(N)cc2Cl)cc1Cl`, the call was inactive.

For the molecule `Oc1cccc2c(O)cccc12`, the molecule was classed as inactive.

`CC1CCC(C(=O)O)CC1` (centres undefined): the result was inactive.

On to `CC1=CC(=O)c2ccccc2C1=O`, for which the call was inactive.

`CCCCCCCCCCCCCC[n+]1ccccc1`: the result was inactive.

In the case of `CCCCCCCCC1CCC(=O)O1` (centres undefined), the molecule was classed as inactive.

As for `C=CCOCC(CO)(CO)CO`, the call was inactive.

`FC(F)(F)C1(F)C(F)(F)C(F)(F)C(F)(F)C1(F)F`: the result was inactive.

Consider `Oc1c(Cl)cc(Cl)cc1Sc1cc(Cl)cc(Cl)c1O`, for which the call was inactive.

As for `NNc1nc(-c2ccc([N+](=O)[O-])cc2)cs1`, the molecule was called inactive.

In the case of `O=CC(F)(F)C(F)(F)C(F)(F)C(F)F`, the molecule was classed as inactive.

As to `Nc1ccc(O)c(C(=O)O)c1`, the molecule was called inactive.

For `Cn1sccc1=O`, the call was inactive.

Consider `O=C1OC(=O)C(F)(F)C1(F)F`, for which the molecule was classed as inactive.

In the case of `FC(F)(F)C1(F)C(F)(F)C(F)(F)C(F)(F)C(F)(C(F)(F)F)C1(F)F` (centres undefined), the result was inactive.

`CCCCCCOC(=O)c1ccc(O)cc1`: the molecule was classed as inactive.

A short description of a further assay: ATG_EGR_CIS: Attagene CIS-FACTORIAL HepG2 Assay for human Early Growth Response 1 (EGR1) (AID 2282938). As to conditions: HepG2 Attagene CIS-FACTORIAL EGR reporter mRNA; actives raise or lower the signal. In outline: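 Fluorescent capillary-electrophoresis signal of reporter cDNA fragments serves as read-out. HepG2 cells bear transiently transfected cis-promoter reporter units and are exposed 24 h; gain- or loss-of-signal is fitted against DMSO.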
As for `O=C(O)c1cccc(C(=O)O)n1`, the molecule was classed as inactive.

For `O=P(O)(O)CCC(F)(F)C(F)(F)C(F)(F)C(F)(F)C(F)(F)C(F)(F)F`, the molecule was classed as inactive.

Consider `CN(Cc1cnc2nc(N)nc(N)c2n1)c1ccc(C(=O)N[C@@H](CCC(=O)O)C(=O)O)cc1`, for which the result was inactive.

On to `O=C(OC(=O)C(F)(F)C(F)(F)F)C(F)(F)C(F)(F)F`, for which the call was inactive.

With `Cc1cccc2c1ccc1ccccc12`, the molecule was called inactive.

For `CCCCC(CC)C(=O)OCCOCCOCCOCCOC(=O)C(CC)CCCC` (centres undefined), the molecule was called inactive.

Regarding `O=C(O)CCC(F)(F)C(F)(F)C(F)(F)C(F)(F)C(F)(F)C(F)(F)F`, the result was inactive.

As to `CCCCCCCCCCCCOC(=O)c1cc(O)c(O)c(O)c1`, the molecule was classed as inactive.

Consider `CC(C)(C)c1ccc(CCC=O)cc1`, for which the molecule was classed as inactive.

With `O=C(O)CN(CCCN(CC(=O)O)CC(=O)O)CC(=O)O`, the AC50 was 6.32 µM (active).

As to `Cc1ccccc1C(OCCN(C)C)c1ccccc1` (centres undefined), the molecule was classed as inactive.

Regarding `CC(C)(C)C1CCCCC1O` (centres undefined), the outcome was inactive.

`c1ccc(CNc2ncnc3c2ncn3C2CCCCO2)cc1` (centres undefined): the outcome was inactive.

For the molecule `C=CC(=C)CC/C=C(\C)CCC=C(C)C`, the call was inactive.

For `Clc1ccc(Nc2nnc(Cc3ccncc3)c3ccccc23)cc1`, the AC50 is 16 µM (active).

In the case of `CCOC(=O)CN[C@@H](C(=O)N1CC[C@H]1C(=O)NCc1ccc(/C(N)=N/O)cc1)C1CCCCC1`, the molecule was classed as inactive.

On to `CC1CNCC(C)O1` (centres undefined), for which the call was inactive.

As for `Cc1cc(Cc2cc(C)cc(C(C)(C)C)c2O)c(O)c(C(C)(C)C)c1`, the concentration at half-maximal activity (AC50) was 100 µM (active).

In the case of `CCC(=O)C=Cc1ccc(OC)cc1`, the AC50 was 100 µM (active).

Consider `CC=O`, for which the molecule was classed as inactive.

In the case of `CCCCCCCCCCCCCCCCCC[N+](C)(C)Cc1ccccc1`, the outcome was inactive.

In the case of `Nc1cc(Cl)c(-c2cc(Cl)c(N)cc2Cl)cc1Cl`, the molecule was called inactive.

With `Oc1cccc2c(O)cccc12`, the result was inactive.

For `CC1CCC(C(=O)O)CC1` (centres undefined), the call was inactive.

As to `CC1=CC(=O)c2ccccc2C1=O`, the result was inactive.

Turning to `CCCCCCCCCCCCCC[n+]1ccccc1`, the AC50 is 2.52 µM (active).

On to `CCCCCCCCC1CCC(=O)O1` (centres undefined), for which the call was inactive.

Turning to `C=CCOCC(CO)(CO)CO`, the result was inactive.

With `FC(F)(F)C1(F)C(F)(F)C(F)(F)C(F)(F)C1(F)F`, the result was inactive.

On to `Oc1c(Cl)cc(Cl)cc1Sc1cc(Cl)cc(Cl)c1O`, for which the molecule was classed as inactive.

With `NNc1nc(-c2ccc([N+](=O)[O-])cc2)cs1`, the result was inactive.

In the case of `O=CC(F)(F)C(F)(F)C(F)(F)C(F)F`, the molecule was classed as inactive.

For the molecule `Nc1ccc(O)c(C(=O)O)c1`, the molecule was classed as inactive.

For the molecule `Cn1sccc1=O`, the AC50 is 165 µM (active).

On to `O=C1OC(=O)C(F)(F)C1(F)F`, for which the result was inactive.

Regarding `FC(F)(F)C1(F)C(F)(F)C(F)(F)C(F)(F)C(F)(C(F)(F)F)C1(F)F` (centres undefined), the molecule was called inactive.

Turning to `CCCCCCOC(=O)c1ccc(O)cc1`, the half-maximal activity concentration (AC50) was 52.2 µM (active).
